High-throughput results as filed in PubChem BioAssay.
Marburg entry inh – blocks Marburg virus binding to or entry into cells; Marburg virus pseudotyped entry inhibition, cell reporter; Potency, µM (series often up to 37.8 µM), inactives show at the top dose activity change, negative = inhibition, usual class: inhibitors; 1.8% of 300,000 active; AID 540276; calls by dose curve; tested in HEK293 cells; also: potency is read from the fitted curve at half-maximal effect; % is scaled to controls: 0 for no effect and ±100 for the full control effect
LASV entry inh – Lassa virus entry inhibition; Lassa virus pseudotype entry inhibition, cell reporter; Potency, µM (highest dose often 37.9 µM), for inactives: at the top dose activity change, negative = inhibition, hits mostly inhibitors; 1.2% of 300,000 active; calls by dose curve; tested in HEK293 cells; also: potency is read from the fitted curve at half-maximal effect; % is scaled to controls: 0 for no effect and ±100 for the full control effect; nearly all actives have a fitted effect of over 50% in size
Shiga inhibitor – Shiga toxin inhibition. Vero cells, Shiga toxin protein synthesis inhibition reporter. inhibition, % at 38.7 µM. 9.2% of 290,000 active; in the data active = inhibition mostly above about 28%, no sharp cut-off; inactive = mostly below about 43%; also: 0% is about no effect
Cycloheximide cs – affects cycloheximide protein synthesis inhibition readout, counter-screen | cell reporter, cycloheximide protein synthesis inhibition counterscreen | max response, % | 12% of 300,000 active; in the data active = max response mostly above about 13%, no sharp cut-off; inactive = mostly below about 14%; also: read at 38.3 µM for the half of the compounds with a filed dose; 0% is about no effect
AMA1 RON2 block – disrupts binding of P. falciparum AMA1 to RON2. AlphaScreen AMA1-biotinylated RON2 peptide binding. 0.2% of 360,000 active. AID 720542. Potency, µM (highest dose often 58.2 µM), without a hit: at the top dose activity change, negative = inhibition, most hits filed as inhibitors; active = well fitted inhibition curve with a large enough effect; inconclusive = small, poorly fitted or top-dose-only effect; inactive = no such curve, though single readings can be large or run the other way;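 also: potency is read from the fitted curve at half-maximal effect; 0% = vehicle wells and -100% = peptide control; nearly all actives have a fitted effect of over 45% in size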
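AMA1 (3D7) with his tag at 25 nM final met compounds first, then biotinylated RON2 peptide at 25 nM; detection used donor plus acceptor beads, 10 µg/mL apiece, read by AlphaScreen after 30 min at room temperature.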
* hit, by the source's call; i = inactive; ? = inconclusive; . = no result shown; [ ] = dose if it differs, or a comment. Many of the other results were omitted from the sample, so hits are more common in it than they were.

SMILES	Marburg entry inh	LASV entry inh	Shiga inhibitor	Cycloheximide cs	AMA1 RON2 block
Cc1ccc(Cn2cc(CN3CC(N4CCSCC4)CS3(=O)=O)nn2)cc1 (centres undefined)	.	.	.	.	-5.4%
OCCC1CN(Cc2ccccc2-c2ccco2)CCN1C1CCCC1 (centres undefined)	.	.	-6.7	0.7	-5.5%
CN(C)c1ccc(/C=C(/C#N)C(=O)Nc2nc3c(s2)CCN(Cc2ccccc2)C3)cc1	7.0%	12.6%	.	.	-3.9%
Cc1cc(OCc2cc(C(=O)N3CCCCCC3)no2)cc(C)c1Cl	?	-15.1%	128.0*	61.4*	1.6%
Cc1csc(NC(=O)CSc2nnc(-c3ccoc3C)o2)n1	-4.8%	?	69.8*	41.0*	50.6%
c1ccc(-c2ccc(C3=Nn4c(Cn5nnc6ccccc65)nnc4SC3)cc2)cc1	?	11.2µM*	-22.7	-1.0	-4.1%
CCc1[nH]c(C(=O)O)c(C)c1C(=O)OC	2.1%[46.1 µM]	1.4%[46.1 µM]	13.9	-1.5	1.3%
Cc1ccc(NC(=O)CN2CCCC2)cc1	.	.	.	2.5	5.5%
Cc1ccc(C(=O)Nc2ccc(-c3nc4ccccc4s3)cc2C)cc1C	?	33.7%[46.1 µM]	.	.	.
Cc1cccc(CN2[C@H](CO)C=CS2(=O)=O)c1	.	.	.	.	7.8%
COc1ccc(NC(=O)CSC2CCCCC2)cc1	?	?	153.2*	61.2*	-1.9%
O=C(Nc1nc2ccccc2[nH]1)NC1CCCCC1	?	11.2µM*	81.2*	45.7*	0.1%
CCOC(=O)N=Nc1c(O)n(Cc2ccccc2)c2ccccc12	.	.	46.1*	28.9*	-8.1%
O=C(Nc1c(F)cc(F)cc1Br)c1cc(-c2ccccc2)on1	.	.	.	15.9*	-1.6%
Cc1nnc(-c2ccco2)c2cn(-c3cccc(Br)c3)nc12	-15.7%[46.1 µM]	?	18.0	44.3*	1.3%
O=C(NCc1cccc(Cl)c1)c1ccc2c(c1)OCO2	10.4%	16.0%[14.3 µM]	41.0	21.1*	-1.7%
CCOc1ccc(CNC(=O)C2CCN(c3nc4ccccc4nc3C(F)(F)F)CC2)cc1OC	.	5.5%[46.1 µM]	.	.	.
Cc1cccc(N2CCN(C(=O)c3cc(COc4ccc(F)c(F)c4)on3)CC2)n1	.	.	59.2	40.1*	-12.4%
Nc1nc(Cl)cc(N2CCC(c3cc(-c4ccc(Cl)cc4)n[nH]3)CC2)n1	?	6.51µM*	-13.5	-1.2	-15.3%
C=CCNc1nc(C(=O)OCC)nc2ccccc12	.	.	14.2	10.2	4.2%
CCCCN(C(=O)CC1CCCC1)c1c(N)n(CCCC)c(=O)[nH]c1=O	.	.	.	.	-1.8%
FC(F)(F)c1cnc(N/N=C/c2ccncc2)c(Cl)c1	10.3%[46.1 µM]	16.7%[46.1 µM]	6.9	8.0	21.3%
Cc1ccc(OCc2cc(C(=O)N3CCc4sccc4C3)no2)cc1C	0.7%	?	13.9	17.3	-11.0%
COc1ccc(Cl)cc1NC(=S)NC(=O)c1ccc2c(c1)OCO2	-1.3%	-23.3%	.	.	15.6%
COc1ccccc1C(=O)Oc1ccccc1C(=O)Nc1ccccc1	.	.	51.9*	22.8*	-10.0%
SMILES	Marburg entry inh	LASV entry inh	Shiga inhibitor	Cycloheximide cs	AMA1 RON2 block
CCCSc1nsc(NC(=O)c2cccnc2OCC)n1	.	.	21.7	10.6	30.0%
Cc1nnc(C)n1/N=C/c1ccc(O)cc1	1.6%	9.7%	-4.9	0.8	3.4%
O=C1NC(c2ccccc2)=C(c2nc3ccccc3s2)C(c2ccc(F)cc2)N1 (centres undefined)	23.1µM*	?	-16.0	0.3	-14.7%
CC(C)(C)c1ccc(OC(=O)N2CCOCC2)cc1	.	.	69.1*	45.0*	17.9%
CN(Cc1ccccc1)C(=O)c1ccco1	5.8%[46.1 µM]	9.9%[46.1 µM]	25.1	11.2	-11.4%
O=c1oc2ccccc2c2c1C1O[C@](c3ccsc3)(Cc3c1ccc1ccccc31)O2	.	.	i	19.0*	.
COc1ccccc1NC(=O)CCS(=O)(=O)c1cc2c3c(c1)CCN3C(=O)CC2	.	27.4%[46.1 µM]	.	.	.
Cc1ccc(OCc2cc(C(=O)N3CCN(c4ccccc4)CC3)no2)cc1C	1.0%	-27.4%	59.2*	40.9*	-20.3%
CCN(CC)S(=O)(=O)c1ccc2nc(NC(=O)c3ccco3)sc2c1	?	?	77.6*	29.0*	9.9%
O=C(Cc1ccc(Br)cc1)c1ccc(O)cc1O	8.9%	?	185.6*	48.9*	3.7%
COc1ccccc1C(=O)N/N=C/C(C)=C/c1ccccc1	?	17.9%	113.0	18.5*	12.5%
Cc1ccc(OCc2cc(C(=O)N3CCN(C4CCCCC4)CC3)no2)cc1C	.	.	65.4*	52.2*	-12.0%
CCOC(=O)c1c(C)[nH]c(C(=O)Nc2ccc3c(c2)OCO3)c1C	.	.	53.2*	40.6*	.
CSc1cccc(NC(=O)Cn2c3ncccc3c(=O)n2-c2ccc(C)cc2)c1	.	-11.3%[46.1 µM]	.	.	.
CN(C(=O)c1ccccn1)c1nnc(-c2cccnc2)s1	?	2.1%	32.3	53.9*	43.4%
CC(C)(C)c1ccc(NC(=O)C2=CN3CCS(=O)(=O)N=C3C=C2)cc1	.	.	.	.	1.3%
C/C(=N\OC(=O)Nc1ccc(Cl)cc1)c1ccc(F)c(F)c1	22.5%[46.1 µM]	-29.2%[46.1 µM]	53.9*	17.3*	3.6%
Oc1sc(C=Nc2ccc(F)cc2)c2ccccc12	-12.9%	-18.2%	13.3*	57.3*	28.2%
O=C1CC(C(=O)N2CCC3(CC2)OCCO3)CN1CCc1ccccc1 (centres undefined)	-6.0%	1.7%	-13.6	-2.2	10.0%
O=C(Nc1cccc(NC(=O)c2ccc(Cl)cc2)n1)c1ccc(Cl)cc1	4.0%	-7.7%	-35.0	1.2	-12.5%
Cc1cc(C(=O)Cn2nnc(-c3ccc(Cl)cc3)n2)c(C)n1CC1CCCO1 (centres undefined)	-18.6%	?	70.1	16.6*	-3.7%
Cc1cc(C)cc(C(=O)N2CC(C)SC2=Nc2cccc(S(=O)(=O)N(C)C)c2)c1 (centres undefined)	?	?	-12.0	-1.5	-25.6%
O=C(Cc1ccc([N+](=O)[O-])cc1)OCc1ccc([N+](=O)[O-])cc1	0.9%[46.1 µM]	8.7%	-3.4	-2.5	-7.4%
COc1ccc(-c2ccc(SCC(=O)N3CC(=O)Nc4ccccc43)nn2)cc1	?	?	35.0*	21.2*	5.1%
COc1ccccc1C(CNC(=S)NCc1ccccc1)N1CCCC1 (centres undefined)	5.62µM*	0.1%[46.1 µM]	-14.9	-5.5	-1.3%
SMILES	Marburg entry inh	LASV entry inh	Shiga inhibitor	Cycloheximide cs	AMA1 RON2 block
Cc1cccc(NC(=S)/N=C(\N)Nc2nc(C)c3cc(C)ccc3n2)c1	?	-14.8%	-5.2	-2.4	37.4%
Cc1cc(Cc2ccc([N+](=O)[O-])cc2)c(C)cn1	?	-13.0%	.	-5.2	-16.5%
O=C(Nc1ccccc1)Nc1ccc(Cl)c([N+](=O)[O-])c1	?	?	80.6*	37.3*	3.4%
CN(C1=C(NC(=O)c2ccccc2)C(=O)c2ccccc2C1=O)C1CCS(=O)(=O)C1 (centres undefined)	?	?	75.2*	38.8*	-6.2%
O=C(C=Cc1ccccc1)NCCNC(=O)C=Cc1ccccc1	?	18.6%[46.1 µM]	.	.	16.9%
CCOC(=O)c1c(C)[nH]c(C)c1S(=O)(=O)N1CCN(c2ccc(Cl)cc2)CC1	.	-6.5%[46.1 µM]	.	.	.
O=C(/C=C/c1ccc(Br)cc1)NC(=O)c1ccccc1O	7.6%[14.2 µM]	-17.9%	46.1	31.7*	-3.5%
CCOC(=O)c1ccc(NC(=O)Nc2ncccc2C)cc1	.	.	-2.4	8.2	11.5%
